Shiga toxin inh: blocks Shiga toxin action in Vero cells; Vero cells, Shiga toxin protein synthesis inhibition reporter; 290,000 tested, 9.2% active; inhibition, % at 38.7 µM; in the data active = inhibition mostly above about 28%, no sharp cut-off; inactive = mostly below about 43%; also: 0% is about no effect
NS1 inh: influenza NS1 inhibition; AID 2326; Potency, µM (series often up to 46.1 µM), inactives show top-dose activity, positive = more growth; 270,000 tested, 0.4% active; calls by dose curve; also: potency is read from the fitted curve at half-maximal effect; actives are rising curves; nearly all actives have a fitted effect of over 50% in size
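OD600 was taken as the measure of yeast growth restored by compound in an NS1-expressing S. cerevisiae strain. Cells had been washed out of glucose medium and diluted 1:100 into galactose -URA medium, pH 6.0.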
CHX counter: counter-screen hit for Shiga toxin inhibitors, cycloheximide; cell reporter, cycloheximide protein synthesis inhibition counterscreen; max response, %; 300,000 tested, 12% active; AID 2314; in the data active = max response mostly above about 13%, no sharp cut-off; inactive = mostly below about 14%; also: read at 38.3 µM for the half of the compounds with a filed dose; 0% is about no effect
Pf growth 48h: inhibits P. falciparum growth in the first generation, 48 h; AID 504832; P. falciparum luciferase growth in erythrocytes, 48 h; Potency, µM (top dose mostly 28.7 µM), without a hit: at the top dose activity change, negative = inhibition, hits mostly inhibitors; 310,000 tested, 5.9% active; also: potency is read from the fitted curve at half-maximal effect; % is scaled to controls: 0 for no effect and ±100 for the full control effect
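Cell-based growth assay: transgenic P. falciparum expressing firefly luciferase, cultured in red cells within RPMI 1640 containing 0.5% w/v Albumax, 24 mM bicarbonate and gentamycin. A drop in luciferase activity indicates inhibition.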
Sm TGR block: S. mansoni TGR enzyme inhibition | Q962Y6 | purified TGR, DTNB reduction, TNB absorbance 405 nm | Potency, µM (titrated, usually from 114 µM), inactives show at the highest dose activity change, negative = inhibition, usual class: inhibitors | 360,000 tested, 3% active | AID 485364; also: potency is read from the fitted curve at half-maximal effect; % is scaled to controls: 0 for no effect and ±100 for the full control effect; nearly all actives have a fitted effect of over 60% in size
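TGR 20 nM + NADPH 100 uM (dispensed conc.), cpd preinc 15 min RT; start with NADPH (500 uM addition) then DTNB (15 mM addition). Kinetic TNB absorbance, 405 nm filter. Four-parameter Hill fit across titration.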
Pf growth 96h: P. falciparum growth inhibition at 96 hours; P. falciparum luciferase reporter growth, 96 h; Potency, µM (highest dose often 28.7 µM), for inactives: top-dose activity change, negative = inhibition, actives largely listed as inhibitors; 320,000 tested, 6.9% active; AID 504834; also: potency is read from the fitted curve at half-maximal effect; % is scaled to controls: 0 for no effect and ±100 for the full control effect
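Delayed-death screen, second-generation endpoint: infected erythrocytes, 2% hematocrit, 0.05% parasitemia final; 96 hours at 37 C, 5% CO2; luciferase detection reagent; luminescence decrease equals reduced growth.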
Active calls of the source: *; i = inactive; ? = inconclusive; . = no result given; + = active, no number; ! = a repeat was not active; [ ] = dose if it differs, or a comment. A selection: hits, their analogues and other compounds. The true share with any hit is near 21%. Unless noted, calls follow the shape of the dose curve; as a rule, active = well fitted curve in the direction sought with a large enough effect; inconclusive = small, poorly fitted or top-dose-only effect, or another doubt; inactive = no such curve, though single readings can be large; an effect the other way counts as inactive or inconclusive.

SMILES	Shiga toxin inh	NS1 inh	CHX counter	Pf growth 48h	Sm TGR block	Pf growth 96h
COc1cc(CNCCN2CCOCC2)ccc1OCc1ccc(Cl)cc1Cl	-16	6%	-7	9.3µM*	0%	2.3µM*
COc1cc(CNc2ccc(N3CCN(C(C)=O)CC3)cc2)ccc1OCc1ccc(F)cc1	75*	2%	25*	-16%	.	?
Cc1ccccc1C(=O)Nc1ccnn1C1CCN(CCCc2ccccc2)CC1	9	15%	5	?	16%	15µM*
CCOC(=O)N1CCN(S(=O)(=O)N2CCCC(C(=O)NCc3ccc(F)cc3)C2)CC1 (stereo unspecified)	-4	?	-2	-1%	-18%	?
CCCc1nc2oc3c(NCCN(C)C)ncnc3c2c2c1CCCC2	-14	-2%	-6	13µM*	3%	?
COC(=O)c1ccc(NC(=O)CCN2C(=O)CSC2=O)cc1	-15	-2%	-2	5%	-15%	7%
COCc1ccc(CN2CCCC(C(=O)Nc3ccc(-c4cccc(OC)c4)cc3)C2)o1 (stereo unspecified)	10	-15%	13	?	-2%	7%
O=C(N/N=C/c1ccccc1[N+](=O)[O-])c1cnccn1	91*	0%	31*	86%	12%	125%
Cc1ccc(-c2n[nH]c(=S)c3ccccc23)cc1S(=O)(=O)NCC1CCCO1 (stereo unspecified)	-6	-1%	-5	-5%	14%	4%
O=C(Nc1cccc2ccccc12)c1ccc(OC(=S)N2CCOCC2)cc1	103*	-5%	55*	146%	-14%	56%
O=[N+]([O-])c1ccc(O)c(C2=NNC(c3ccccc3F)C2)c1 (stereo unspecified)	84*	-45%	40*	0%	5µM*	22%
CC(C)OCCCNC(=O)c1ccc(NC(=O)C2=CSCCO2)cc1	5	-8%	1	-10%	2%	-3%
COc1ccc(-c2csc(NC(=O)C3CCN(c4ncnc5sc(C)c(C)c45)CC3)n2)cc1OC	.	.	.	?	-2%	?
COC(=O)c1ccc(COc2ccccc2/C=N/NC(=O)c2cccnc2)cc1	25	.	28*	19%	-3%	36%
C=CCNc1nc(Nc2ccc(OC)cc2)nc(OC)n1	42	-16%	8	14%	0%	.
CCCN(CC(=O)Nc1ccccc1C)C(=O)Cc1n[nH]c(=O)c2ccccc12	.	.	.	-15%	-5%	-5%
CC(C)[C@@H](C(=O)N1CCCC1)N1C(=O)N2CCc3c([nH]c4ccccc34)[C@@]2(C)C1=O	-4	-9%	1	?	-16%	10µM*
COC(=O)C1=C(C)NC(=O)NC1c1ccco1 (stereo unspecified)	-13	.	-2	-50%[5.75 µM]	-11%	-22%
Cc1ccc2c(c1)c1c(n2CCc2ccc(C)nc2)CCN(C)C1	.	.	.	15µM*	5%	2.1µM*
O=C(COc1ccc2ccc(=O)oc2c1)Nc1cccnc1	-1	-7%	-1	11%	7%	6%
COC(=O)CC1Oc2ccc(C)cc2-n2cc(-c3ccc(C)cc3)nc21 (stereo unspecified)	.	.	.	.	9%	.
Cc1ccccc1NC(=O)Cc1nnc(SCC(=O)NC2CCCCC2)n1C	-6	0%	10	-1%	-7%	-7%
CCN1CCN(C(CNC(=O)c2ccc3c(c2)OCO3)c2cccnc2)CC1 (stereo unspecified)	33	-19%	20*	33%	-7%	70%
CCOC(=O)COc1ccccc1/C=C\[N+](=O)[O-]	-20	-64%	-11	15µM*	11µM*	107%
COc1cc2oc(=O)cc(-c3ccc(-c4sccc4C=O)cc3)c2c(OC)c1OC	i	.	10	.	.	.
SMILES	Shiga toxin inh	NS1 inh	CHX counter	Pf growth 48h	Sm TGR block	Pf growth 96h
CCOc1ccccc1NC1=CC(=O)CC(c2ccccc2)C1 (stereo unspecified)	-18	2%	-5	-15%	-1%	10%
O=C1c2ccccc2C(=O)N1CCOc1ccccc1Br	73*	-16%	42*	21%	6%	20%
CCOc1ccc(-c2nc(CSCC(=O)NC3CC3)c(C)o2)cc1	2	-4%	22*	13µM*	-13%	23%
CCCn1c(=O)[nH]c(=O)c2c1nc(-c1ccc(C(F)(F)F)cc1)n2CCOC	14	19%	-9	-21%	-13%	?
COc1cccc(C(=O)C2=NN(C(C)=O)CC2c2ccco2)c1 (stereo unspecified)	45	.	8	3%	-12%	?
CC(=O)Nc1sc2c(c1C(c1ccc(Cl)cc1)N1CCOCC1)CCCC2 (stereo unspecified)	-17	19%	-7	.	-19%	1.3µM*
Cc1cccc(N=Cc2c(O)n(C)c(=O)n(C)c2=O)c1	25*	20%	9	-1%	29%	112%
O=C(Nc1cc(F)ccc1F)c1ccc2c(c1)nnn2C1CCCC1	.	.	.	.	-5%	.
CC(=O)NC(Cc1c[nH]c2ccccc12)C(=O)Nc1ccc2c(c1)OCO2 (stereo unspecified)	38*	-3%	9	-2%	-8%	-17%
CC1CCN(Cc2nc(Cl)c3c4c(sc3n2)CCC4)CC1	33	.	25*	-2%	16µM*	3%
COCCNC(=O)c1nc2ccccc2s1	44*	0%	24	45%	6%	15%
COc1ccc(C(=O)NNC(=O)OC(C)(C)C)cc1	-8	9%	1	-8%	0%	12%
CC(=O)Nc1ccc(S(=O)(=O)N(C)CC(=O)OCC(=O)Nc2cccnc2Cl)cc1	-6	-5%	-2	-13%	6%	50%
Cc1nnc(N2CCN(c3ccccc3F)CC2)c2c1nnn2Cc1ccccc1	.	.	.	.	4%	.
O=S(=O)(c1ccc(NC(=S)NC2CCCC2)cc1)N1CCCC1	14	1%	2	-23%	-23%	4%[5.75 µM]
O=C(CSc1ccc(Cl)cc1)c1ccco1	65*	?	42	17%	5.6µM*	?
COc1ccc(Br)cc1C1CC(=O)N2CN(C)CSC2=C1C#N (stereo unspecified)	9	-42%	-2	.	?	?
Cc1cccc(C)c1-n1ncc(C(=O)Nc2ccc3c(c2)OCCO3)c1C1CCN(C(=O)OC(C)(C)C)CC1	.	.	.	.	-1%	.
CCNC(=S)N/N=C/c1ccc(-c2ccccc2)o1	49*	4%	24*	23%	-9%	-30%
CCOc1ccc(-n2nc3cc(C)c(NC(=O)CC)cc3n2)cc1	.	.	.	.	5%	.

Assay outcomes from PubChem.
